# From publication PMC10943123
# Molecular target: Small nuclear ribonucleoprotein G (UniProt P62308)
# Assay: cross-link between two proteins; cross-linking mass spectrometry
substance,measurement,value
"Small nuclear ribonucleoprotein-associated proteins B and B', P14678",listed as a hit,yes
